Most compounds without a hit are left out; they make up all but 5.7% or so of the library.
ssDAF12 agonist – activators of S. stercoralis DAF-12 nuclear receptor | HEK293 ssDAF-12/GRIP1 lit1-tk-luc reporter, luminescence; % of 3 µM dafachronic acid response | AID 652126 | actives 1% (n = 370,000) | activation, % at 6.8 µM;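 active = activation above the mean over all tested compounds plus 3 SD, cut at about 0.9% in these data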
hgDAF-12 ag – hgDAF-12 agonism, primary luciferase screen | HEK293 GAL4-hgDAF12 UAS-luciferase reporter, agonist luminescence; normalized to butyrate control | activation, % at 6.8 µM | actives 1.8% (n = 370,000) | AID 687014;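 active = activation above a cutoff set at the mean of all screened compounds plus 3 SD, cut at about 10% in these data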
DAX1 inh-1 – inhibitors of human orphan nuclear receptor DAX1 (NR0B1); P51843; HEK293 Gal4-DAX1 luciferase reporter, luminescence; inhibition, % at 6.75 µM; actives 0.99% (n = 340,000);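 active = inhibition above the mean over all tested compounds plus 3 SD, cut at about 4.2% in these data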;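 note: inhibition shows as a rise in luminescence from relieved DAX1 repression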
Target sequence (P51843 207-470 limits assumed): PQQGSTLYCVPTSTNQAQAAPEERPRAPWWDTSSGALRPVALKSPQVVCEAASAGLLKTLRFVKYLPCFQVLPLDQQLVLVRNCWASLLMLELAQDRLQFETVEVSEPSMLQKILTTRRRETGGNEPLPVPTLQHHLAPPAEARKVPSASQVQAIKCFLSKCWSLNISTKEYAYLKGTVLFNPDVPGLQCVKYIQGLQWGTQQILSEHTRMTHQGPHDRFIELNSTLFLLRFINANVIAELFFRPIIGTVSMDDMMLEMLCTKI
AHR act – activates the human aryl hydrocarbon receptor; P35869; AHR-responsive luciferase reporter cells, luminescence; activation, % at 5 µM; actives 2.5% (n = 320,000); AID 2796; in the data active = activation above about 47%
hcDAF-12 act – H. contortus DAF-12 activation, primary screen; HEK293 hcDAF-12 lit1-tk-luc reporter, luminescence; 0% DMSO, 100% Δ7-dafachronic acid; activation, % at 6.8 µM; actives 1.4% (n = 370,000); AID 652067;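 active = activation above the mean of all tested compounds plus 3 SD, cut at about 5.5% in these data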
DAX1 inh-2 – DAX1 (NR0B1) inhibition, primary screen. HEK293T StAR-luciferase reporter, SF-1/DAX-1 repression relief. inhibition, % at 6.8 µM. AID 652010. actives 1.1% (n = 370,000);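 active = inhibition above the mean over all tested compounds plus 3 SD, cut at about 3.6% in these data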;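 note: higher inhibition means more luminescence from relief of DAX-1 repression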
Numbers stand for hits; i = inactive; nt = no result shown.

SMILES	ssDAF12 agonist	hgDAF-12 ag	DAX1 inh-1	AHR act	hcDAF-12 act	DAX1 inh-2
COc1ccccc1NC(=S)N(Cc1ccco1)Cc1cc2cccc(C)c2[nH]c1=O	i	i	i	48.4	i	i
C=CCC1CCC/C(=N\NS(=O)(=O)c2ccc(C)cc2)C1 (stereo not drawn)	i	i	i	i	i	i
CC(=O)C(C(c1ccccc1)N1CCOCC1)N1CCOCC1 (stereo not drawn)	i	i	i	nt	i	i
Cc1nc(-c2noc(-c3ccc(Cl)cc3)n2)c(C(F)(F)F)o1	i	i	i	i	i	i
Cc1nc(C(F)(F)F)ccc1C(=O)N1CCC(C)(C(=O)O)C1 (stereo not drawn)	i	i	nt	nt	i	i
Cc1ccccc1-c1nc2ccccc2[nH]1	i	i	i	i	i	i
Cn1c2c(c(=O)n(C)c1=O)NC1(N2)C(=O)Nc2ccccc21 (stereo not drawn)	0.9	i	i	i	i	i
COc1cccc(NC(=O)c2ncc(Cl)c(Cl)c2Cl)c1	i	11	i	i	i	i
Cc1nc(-c2ccc(NC(=O)CC(C)C)cc2)cs1	i	13	i	i	i	i
CCOc1ccc(NC(=O)COc2ccc(C(=O)NC(C)c3ccc(S(N)(=O)=O)cc3)cc2OC)cc1 (stereo not drawn)	i	i	i	i	i	i
Nc1n[nH]c(N)c1N=Nc1ccc(Cl)cc1	i	13	i	i	i	i
CSc1nsc(SCC(=O)Nc2ccc(Br)cn2)n1	i	i	i	48	i	i
O=C(Nc1ccccc1)c1csc(-c2ccccc2)n1	i	i	i	68	i	i
CCN(C(=O)COC(=O)c1ccccc1NCCO)C1CCS(=O)(=O)C1 (stereo not drawn)	i	i	i	i	i	i
CCn1c(O)c(N=NC(=O)CNc2ccc(C)cc2)c2ccccc21	i	i	i	67	i	i
CCOC(=O)Cc1csc(NS(=O)(=O)c2cccc([N+](=O)[O-])c2)n1	i	i	i	i	i	i
O=C(Nc1cccc(C(F)(F)F)c1)Nc1nnc([C@@H]2C[C@H](O)[C@@H](CO)O2)s1	i	10.5	nt	nt	i	i
CN(C)c1ccc(C(=O)C(=O)N2CCN(c3ccccc3)CC2)cc1	i	i	nt	nt	i	i
NC(Cc1ccc(O)cc1)C(=O)NN=Cc1ccccc1O (stereo not drawn)	i	i	nt	nt	i	i
CCN(CC)CCn1c2ccccc2c2nc3ccccc3nc21	i	i	i	63.6	6.1	i
COc1cc(CN2CCC(Cc3ccccc3)CC2)cc([N+](=O)[O-])c1O	i	i	i	i	i	i
O=C(CSc1nc2ccccc2s1)NCCOc1ccc(Cl)cc1	i	i	i	48.1	i	i
Cc1nn(-c2ccc(F)cc2)c2nc(N)c(C#N)c(-c3ccc(O)c(O)c3)c12	i	i	i	nt	i	i
CCSc1nsc(NC(=O)Nc2ccccc2F)n1	i	11	i	78	i	i
Cc1ccc(NCC(=O)N=Nc2c(O)n(C)c3ccccc23)cc1	i	i	i	49	i	i
SMILES	ssDAF12 agonist	hgDAF-12 ag	DAX1 inh-1	AHR act	hcDAF-12 act	DAX1 inh-2
Cc1cc(/C=C(\C#N)C(=O)NCc2cccs2)c(C)n1-c1ccccc1F	1.1	i	i	i	i	i
CNC(=S)N/N=C(\C)c1ccc(-n2ccnc2)cc1	i	i	i	i	i	i
CC1CCN(c2nc3nonc3nc2Nc2ccc(F)cc2)CC1	i	i	i	50	i	i
COc1ccc(F)cc1-c1cc(C(=O)NCc2ccc(F)cc2)[nH]n1	i	i	nt	nt	i	i
O=S1(=O)N[C@@H](Cc2ccccc2)COc2cccc(N3CCC[C@H]3CO)c21	i	i	nt	nt	i	4.1
Nc1[nH]c(C(=O)c2ccc(Br)cc2)c(-c2ccc(Cl)cc2Cl)c1C(=O)NCCc1c[nH]c2ccccc12	1.1	i	nt	nt	i	i
CCOC(=O)C1(C)NC(c2cc(OC)c(OC)c(OC)c2)C2C(=O)N(CC)C(=O)C21 (stereo not drawn)	i	i	i	71	i	i
COc1ccc(SC[C@H](Cc2ccccc2)N2CC[C@@H](C(C)(C)C)CCC2=O)cc1	i	i	i	i	i	i
COc1ccc(OC)c(/C=C2\NC(=O)NC2=O)c1	i	i	i	i	i	i
CCCCn1c(N)c(N(CC)C(=O)CN2C(=O)NC(C)(c3ccccc3)C2=O)c(=O)[nH]c1=O (stereo not drawn)	i	i	i	i	i	i
NNc1nc2c(F)cccc2s1	i	i	i	67.0	i	i
CC(C)N(C(=S)Nc1ccc(S(=O)(=O)N2CCOCC2)cc1)c1ccccc1	i	i	nt	i	i	i
COCCNC(=O)c1cc2c(s1)-c1ccc(Cl)cc1SC2	i	13	5.0	nt	i	i
Cc1ccccc1Nc1nc(N)nc(COC(=O)CCNS(=O)(=O)c2ccccc2)n1	i	i	i	i	i	i
COc1ccc(N(C(C)=O)c2nc(C)cc(C)c2C#N)c(OC)c1	i	i	i	77.5	i	i
C=CCc1cccc(CNc2ccc(S(=O)(=O)Nc3nccnc3OC)cc2)c1O	i	i	i	i	i	i
COc1cc2ncnc(NCc3ccc4c(c3)OCO4)c2cc1OC	i	i	i	63.4	i	i
COc1ccccc1C(=O)Nc1ccc(Br)c2cccnc12	i	i	i	i	i	i
COc1ccc(CNC(=O)c2c(N)[nH]c(C(=O)c3ccccc3)c2-c2ccc3ccccc3c2)cc1OC	i	i	nt	nt	i	i
COc1cccc(NC(=O)Nc2ccc3c(c2)CCC3)c1	i	12	i	i	i	4.1
CCCC(C)NC(=O)CSc1nc2ccc(C)cc2[nH]1 (stereo not drawn)	i	i	i	51.0	i	i
CC(C)c1nnc(NC(=O)CCC(=O)NCc2ccc(F)cc2)s1	i	i	i	i	i	i
COc1ccc(C(CNC(=O)c2oc3ccc(Cl)cc3c2C)N2CCCCC2)cc1 (stereo not drawn)	i	i	i	i	i	i
CC(C)c1ncc(S(=O)(=O)c2ccc(C(F)(F)F)cn2)c(N)n1	i	i	i	i	i	i
Cc1noc(C)c1NC(=O)N(C)C[C@H]1OCc2cnnn2CCCC(=O)N([C@H](C)CO)C[C@@H]1C	1.3	i	i	nt	i	i
COc1cc2sc(NC(=O)c3ccco3)nc2cc1Cl	i	12	6.7	49	i	i
CCCn1c(SC(C)C(=O)NCC2CCCO2)nc2cc(Cl)ccc2c1=O (stereo not drawn)	i	i	i	i	i	i
COc1ccccc1/C=C/C(=O)c1ccccc1	i	13	i	nt	i	i

From PubChem
